Bioassay records from PubChem.
The sample as a whole holds a higher share of hits than the screen did.
HT1080 IDH1KD tx = qHTS for induction of synthetic lethality in tumor cells producing 2HG: qHTS for the HT-1080-IDH1KD cell line; Potency, µM (titrated, usually from 46.1 µM), inactives show top-dose activity, negative = toxicity, hits mostly cytotoxic; HT-1080 IDH1 knockdown viability, ATP luminescence, 48 h; 360,000 compounds, 2% hits;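 also: potency is read from the fitted curve at half-maximal effect; 0% = DMSO wells and -100% = cell-free medium wells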
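HT-1080-IDH1KD cells (IDH1 knocked down), 750/well in RPMI with 5% FBS, treated with compound 48 h at 37 degrees C. Viability by CellTiter-Glo luminescence, normalised to DMSO and no-cell wells; concentration-response curves classed.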
IL-1B inflam inh = qHTS for Inhibitors of Inflammasome Signaling: IL-1-beta AlphaLISA Primary Screen. THP-1 LPS/ATP IL-1B secretion, AlphaLISA, 16 h; hits give low values. activity change, % at 57.5 µM. 360,000 compounds, 4.7% hits; in the data active = activity change below about -50%; inconclusive = mostly about -30% to -49%
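THP-1 cells pretreated 1 hr with compounds (up to 57.5 uM final), then stimulated with LPS (250 ng/mL final) plus ATP (1.25 mM final); secreted IL-1B measured by AlphaLISA after 16 hr, decreased signal indicating inhibition.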
12-LOX inh = Primary qHTS assay for inhibitors of human arachidonate 12S-lipoxygenase (ALOX12): Round 2 | purified 12hLO, xylenol orange hydroperoxide absorbance | Potency, µM (doses to about 108 µM), for inactives: top-dose activity change, negative = inhibition, actives largely listed as inhibitors | 580,000 compounds, 1.1% hits | AID 1671190, 2021; also: potency is read from the fitted curve at half-maximal effect
Target sequence (P18054 whole entry, looked up): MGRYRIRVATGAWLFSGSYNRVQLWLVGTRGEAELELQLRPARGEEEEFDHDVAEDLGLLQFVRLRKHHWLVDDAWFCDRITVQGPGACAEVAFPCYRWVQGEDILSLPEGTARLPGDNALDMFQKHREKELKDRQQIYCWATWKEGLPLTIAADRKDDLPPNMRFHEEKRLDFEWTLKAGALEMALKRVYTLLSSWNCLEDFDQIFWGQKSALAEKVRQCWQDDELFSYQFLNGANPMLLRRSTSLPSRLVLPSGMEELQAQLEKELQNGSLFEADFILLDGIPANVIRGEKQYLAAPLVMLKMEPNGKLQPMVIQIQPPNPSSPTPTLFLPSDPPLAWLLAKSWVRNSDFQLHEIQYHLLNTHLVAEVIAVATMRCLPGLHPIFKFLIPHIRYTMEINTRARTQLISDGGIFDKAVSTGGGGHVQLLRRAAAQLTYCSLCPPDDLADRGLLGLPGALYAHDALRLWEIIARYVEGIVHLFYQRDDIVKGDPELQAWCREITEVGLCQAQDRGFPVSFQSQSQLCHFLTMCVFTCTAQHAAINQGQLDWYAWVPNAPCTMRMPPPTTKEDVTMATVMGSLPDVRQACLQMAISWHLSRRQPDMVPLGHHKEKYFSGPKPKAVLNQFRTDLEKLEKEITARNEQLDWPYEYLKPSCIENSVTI
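Purified human 12hLO at 150 nM in 25 mM Hepes, 0.01% Triton X-100, pH 7.0, preincubated 15 min at room temperature with compound. Reaction started with 40 uM arachidonic acid, 30 min at room temperature. Hydroperoxide measured by Fe-xylenol orange, 573/405 nm absorbance ratio.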
TDP1 cell noCPT = qHTS for Inhibitors of human tyrosyl-DNA phosphodiesterase 1 (TDP1): qHTS in cells in absence of CPT | DT40 Tdp1-/- hTDP1 cells, no CPT, ATP luminescence, 48 h | Potency, µM (titrated, usually from 46.2 µM), for the others: at the top dose activity change, negative = growth inhibition, actives largely listed as inhibitors | 420,000 compounds, 15% hits; also: potency is read from the fitted curve at half-maximal effect; nearly all actives have a fitted effect of over 55% in size
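Growth kinetics read by CellTiter-Glo luminescence after ≥48 hr at 37 °C. Cells: DT40 Tdp1-/- stably carrying human TDP1, 400 per well, compound exposure in the absence of CPT (DMSO vehicle).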
HT1080-NT tox = qHTS for induction of synthetic lethality in tumor cells producing 2HG: qHTS for the HT-1080-NT fibrosarcoma cell line. 360,000 compounds, 1.6% hits. Potency, µM (titrated, usually from 46.1 µM), inactives show top-dose activity, negative = less viability, most hits filed as cytotoxic. HT-1080-NT fibrosarcoma viability, CellTiter-Glo ATP luminescence, 48 h;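 also: NT is the 2HG producing partner of a matched IDH1 knockdown line; potency is read from the fitted curve at half-maximal effect; 0% = DMSO-treated cells and -100% = media-only wells without cells; nearly all actives have a fitted effect of over 55% in size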
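Toxicity toward the 2HG-producing NT line was scored as %Activity, normalised to DMSO and no-cell wells, from CellTiter-Glo luminescence after 48 hours' treatment.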
DT40 TDP1 CPT = qHTS for Inhibitors of human tyrosyl-DNA phosphodiesterase 1 (TDP1): qHTS in cells in presence of CPT; AID 686979, 2013; 420,000 compounds, 12% hits; chicken DT40 Tdp1-/-;hTDP1 cells + 20 nM CPT, ATP luminescence, 48 h; Potency, µM (titrated, usually from 46.2 µM), without a hit: top-dose activity change, negative = growth inhibition, actives largely listed as inhibitors; also: potency is read from the fitted curve at half-maximal effect; nearly all actives have a fitted effect of over 55% in size
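Chicken DT40 Tdp1-/- cells complemented with human TDP1, 400 cells/well, exposed to compounds plus 20 nM camptothecin for at least 48 h at 37 C; viability read as ATP content by CellTiter-Glo luminescence.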
Numbers without * were called inactive; u = inconclusive; x = no result shown; ! = a repeat was not active; [ ] = dose if it differs, or a comment. Unless noted, calls follow the shape of the dose curve; as a rule, active = well fitted curve in the direction sought with a large enough effect; inconclusive = small, poorly fitted or top-dose-only effect, or another doubt; inactive = no such curve, though single readings can be large; an effect the other way counts as inactive or inconclusive. Unless noted, % is scaled to controls: 0 for no effect and ±100 for the full control effect.

SMILES	HT1080 IDH1KD tx	IL-1B inflam inh	12-LOX inh	TDP1 cell noCPT	HT1080-NT tox	DT40 TDP1 CPT
COc1cc(OC)c(NC2=C(c3ccc(C(F)(F)F)cc3)C(=O)c3ccccc32)cc1Cl	x	x	-32%	23µM*	x	u
Cc1c(Cl)cccc1-n1ncc(C(=O)Nc2ccc3c(c2)OCCO3)c1C1CCN(C(=O)OC(C)(C)C)CC1	x	x	-17%	u	x	u
FC(F)(F)c1nc(N2CCCC2)ncc1-c1nnnn1-c1ccccc1	-29%	-19	0%	23µM*	29%	16µM*
CC1CC(C)CN(C(=O)c2ccc(-c3ccc([N+](=O)[O-])cc3)o2)C1 (stereo not drawn)	-6%	u	u	16µM*	-12%	16µM*
Cc1c(N=Cc2cc(Br)cc(Br)c2O)cccc1C(=O)O	u	0	50µM*	u	13µM*	u
C=CCn1cc(C(=O)c2cc(Br)ccc2O)cc(C#N)c1=O	0%	-9	u	u	-18%	18µM*
Cc1ccc(C(c2c(NC(=O)c3ccco3)sc(C)c2C)N2CCOCC2)cc1 (stereo not drawn)	1%	-3	u	u	11%	u
COc1cccc(/C=C/c2cnc3ccccc3n2)c1OC	x	x	x	20µM*	x	u
O=C(O)CC(CNS(=O)(=O)c1ccc(Br)cc1)c1ccccc1 (stereo not drawn)	x	x	-2%	x	x	x
COc1ccc(C(=O)NC(=S)NCc2ccco2)cc1OC	-1%	-17	u	u	-16%	-28%
COCCNC(=O)CSc1c2c(nc3cc(Cl)ccc13)CCCC2	x	x	5%	u	x	u
Cc1nn(-c2ccccc2)c(C)c1/C=N/n1c(-c2ccc(Cl)cc2)n[nH]c1=S	-9%	22	u	16µM*	-10%	u
COc1ccc(NC(=O)C2Cc3c(-c4ccc(NC(C)=O)cc4)ccnc3O2)cn1 (stereo not drawn)	u	-22	u	12µM*	u	8.2µM*
Cn1c2ccccc2c2cc(/C=N/NC(=O)c3ccc(O)cc3O)ccc21	u	0	x	u	-29%	u
COc1ccc(-c2noc(Nc3cc(OC)cc(OC)c3)n2)cc1	x	x	18µM*	x	x	x
CCN(CC)Cc1c(C=O)sc2c1CCCC2	x	x	-36%	x	x	x
CCOc1ccc(C(=O)NCc2coc(-c3cccs3)n2)cc1	x	x	5%	x	x	x
CN(c1ccc(OCC(=O)Nc2nc(-c3ccccc3)cs2)cc1)S(=O)(=O)c1ccc(F)cc1	-4%	19	-10%	21µM*	8%	18µM*
O=C1CC(c2noc(-c3ccc4c(c3)OCO4)n2)CN1c1ccc(Cl)cc1 (stereo not drawn)	x	x	-3%	x	x	x
S=C(N/N=C1/CC2CC=CC12)NC1CCCCC1 (stereo not drawn)	x	x	35µM*	x	x	x
Cc1cc(C(=O)Cn2nc(C(=O)O)c3ccccc3c2=O)c(C)n1CC(F)(F)F	-20%	-2	u	-4%	-12%	-10%
CCN1CCC[C@H]1CNC(=O)c1c(OC)ccc(Br)c1OC	2%	3	7%	30µM*!	0%	33µM*!
CCCn1c2ccccc2c2cnn(CC(=O)NCCN(CC)CC)c(=O)c21	u	-91*	0%	u	u	-20%
CNC(=O)c1sc(-c2ccccc2)nc1C	6%	-17	7%	0%	14%	2%
CCc1ccccc1N(CC(=O)N1CCCC1)S(C)(=O)=O	-2%	-2	-13%	-19%	4%	-1%
SMILES	HT1080 IDH1KD tx	IL-1B inflam inh	12-LOX inh	TDP1 cell noCPT	HT1080-NT tox	DT40 TDP1 CPT
COc1ccc(CCNc2ccc(C(=O)O)cc2[N+](=O)[O-])cc1OC	0%	27	-10%	8%	2%	9%
N#Cc1ccc(-c2cccs2)nc1SCc1cccnc1	u	93	u	0.41µM*	u	0.52µM*
CC(C)(C)C(=O)N1N=C(c2ccc(NS(C)(=O)=O)cc2)CC1c1cccs1 (stereo not drawn)	16µM*	-20	-11%	u	u	u
Cc1c(C(=O)O)cccc1-n1cccc1	x	x	-33%	x	x	x
CN(C)CCN(CC(=O)OC(C)(C)C)C(=O)CCCNC(=O)c1ccccc1	x	x	10%	x	x	x
COc1cccc(CNC(=O)CCNS(=O)(=O)c2ccc(Br)s2)c1	17%	20	0%	u	-1%	u
CC(C)C(=O)N1CCCN(C)c2ccccc21	x	x	-5%	x	x	x
O=C(c1ccco1)N1CCN(Cc2cccc(F)c2)CC1	-1%	u	-3%	-13%	-3%	-12%
Cc1ccc(CNC(=O)C(=O)NCC2OCCN2S(=O)(=O)c2ccc(Cl)cc2)cc1 (stereo not drawn)	-26%	1	455%	u	-11%	u
C#CC1(O)CCC2C3CCc4cc(O)cc(C)c4C3CCC21C (stereo not drawn)	-13%	2	u	u	0%	16µM*
Cc1cc(O)c2c(c1)C(=O)[C@@]13Oc4c5c(c(O)c6c(O)cc(C)cc46)C(=O)C[C@H](O)[C@H]5[C@@H]1[C@@H](O)CC(=O)C3=C2O	u	-5	x	u	u	15µM*
Cc1c(/C=C/C(=O)c2cccs2)cnn1C	-4%	-23	32%	u	-11%	16µM*
CCOc1ccc(C(C)=O)cc1COc1cccnc1[N+](=O)[O-]	u	25	-13%	6.5µM*	u	6.5µM*
Cc1ccc(NC(=S)NC(=O)c2ccc(-c3ccc(Cl)cc3)o2)c(O)c1	u	0	u	21µM*	u	21µM*
COC[C@@H]1CN(S(=O)(=O)c2cccc(C)c2)C[C@H]1c1nc(C)no1	x	x	45µM*	x	x	x
O=C(Cn1sc2ccccc2c1=O)Nc1ccc(F)cc1	u	-104*	-111%	2.1µM*	u	2.9µM*
C=CC[C@@H](CC(=O)N(CCO)Cc1ccccc1)C(=O)N[C@H](COC(=O)[C@@H](CC=C)CC(=O)OC(C)(C)C)Cc1ccccc1	-27%	u	-1%	u	-14%	18µM*
